# Results reported in PubChem BioAssay (Tox21).
# Inconclusive results are not listed. Entries that show only a call come without a potency. Active and inactive are the calls of the source. Unless noted, calls come from the whole dose curve; as a rule, active = well fitted curve in the direction sought with a large enough effect in the repeat runs; inconclusive = weak or mixed curves; inactive = no such curve, though single readings can be large; an effect the other way counts as inactive or inconclusive. Positions of bridges follow the written chain, without caps; N, C: chain ends. Non-standard residues stand in square brackets, D forms with d. Residues, ends and D or L forms follow the SMILES beside them. ξ: configuration not given here. *: point of attachment. d(aThr) = C[C@@H](O)[C@@H](N)C(=O)O; ξThr(3R) = C[C@@H](O)C(N)C(=O)O; X3 = CC[C@@H](C)CCCCC(=O)*; dDab = NCC[C@@H](N)C(=O)O
# Tests used:
# [1] = qHTS assay for small molecules that induce genotoxicity in human embryonic kidney cells expressing luciferase-tagged ATAD5 (AID 651632); note: nearly all actives have a fitted effect of over 15% in size; note: potency is the fitted concentration of half-maximal effect
# In short: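 Luminescence read-out: after 16 hr compound exposure at 37C, ATAD5-luciferase HEK293T cells received Amplite, 30 min RT, then CCD imaging. A rise in signal marks genotoxic stress.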
# [2] = qHTS assay for small molecule agonists of the p53 signaling pathway - cell viability (AID 651633; calls by dose curve; note: nearly all actives have a fitted effect of over 30% in size; note: potency is the fitted concentration of half-maximal effect)
# In short: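 p53RE-bla cells, seeded at 4,000 per well and rested 5 h at 37 C/5% CO2, received compounds in DMSO for 16 h at 37 C. CellTiter-Glo was then added, and luminescence was read after 30 min at room temperature to gauge cytotoxicity.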
# [3] = qHTS assay for small molecules that induce genotoxicity in human embryonic kidney cells expressing luciferase-tagged ATAD5 - cell viability (AID 651634; calls by dose curve; note: nearly all actives have a fitted effect of over 25% in size; note: potency is the fitted concentration of half-maximal effect)
# In short: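 HEK293T ATAD5-luc cells, 2,000/well; compound 15.5 hr, 37C/5% CO2; CellTiter-Fluor 30 min, 37C; fluorescence read.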
# [4] = qHTS assay to test for compound auto fluorescence at 590 nm (red) in HepG2 cells (AID 720674)
# In short: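 Compound auto-fluorescence is scored relative to Rose Bengal sodium, measured at 540/590 nm in live HepG2 cultures after 1 hr compound contact (37 C, 5% CO2).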
# [5] = qHTS assay to test for compound auto fluorescence at 535 nm (green) in HepG2 cells (AID 720675)
# [6] = qHTS assay to test for compound auto fluorescence at 460 nm (blue) in HEK293 cells (AID 720678)
# In short: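 Blue-channel (Ex/Em 405/460 nm) intensity measured in HEK293 cultures after overnight compound exposure at 37C; signal expressed relative to triamterene. Cells plated 2,000 per well in 10% dialyzed FBS medium and allowed 4-5 hr to attach.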
# [7] = qHTS assay to test for compound auto fluorescence at 590 nm (red) in HEK293 cells (AID 720679)
# In short: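 Red-channel autofluorescence (Ex/Em 540/590 nm; Rose Bengal sodium reference) was measured after overnight 37C, 5% CO2 exposure of attached HEK293 cells, 2,000 per well in medium with 10% dialyzed FBS.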
# [8] = qHTS assay for small molecule disruptors of the mitochondrial membrane potential (AID 720635); note: potency is the fitted concentration of half-maximal effect
# In short: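 HepG2 cells (2,000/well) attached overnight at 37C, then took compound for 1 hr at 37C, 5% CO2. Mito-MPS dye was added for 30 min; fluorescence was read at 490/535 nm (monomers) and 540/590 nm (aggregates).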
# [9] = qHTS assay for small molecule disruptors of the mitochondrial membrane potential - cell viability (AID 720634; calls by dose curve;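 note: human HepG2 liver cancer cells; series mostly up to about 83 µM; nearly all actives have a fitted effect of over 20% in size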)
# In short: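 Luminescence from CellTiter-Glo (ATP content) gave viability in HepG2 cells, read in the same wells as the MMP dye assay after 1 hr compound exposure at 37 C.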
Compound,Potency [1],Potency [2],Potency [3],Potency [4],Potency [5],Potency [6],Potency [7],Potency [8],Potency [9]
COc1cc(NCCCC(C)N)c2ncccc2c1 (stereo unspecified),inactive,inactive,inactive,inactive,inactive,inactive,inactive,,
CN=C1C=CC(=C(c2ccc(N(C)C)cc2)c2ccc(N(C)C)cc2)C=C1,inactive,18.8 µM (active),4.73 µM (active),inactive,inactive,inactive,inactive,0.0441 µM (active),
S=C1SCN(Cc2ccccc2)CN1Cc1ccccc1,inactive,inactive,inactive,inactive,inactive,inactive,inactive,,inactive
CO[C@H]1C[C@@H]2CC[C@@H](C)[C@@](O)(O2)C(=O)C(=O)N2CCCC[C@H]2C(=O)O[C@H]([C@H](C)C[C@@H]2CC[C@@H](OC(=O)C(C)(CO)CO)[C@H](OC)C2)CC(=O)[C@H](C)/C=C(\C)[C@@H](O)[C@@H](OC)C(=O)[C@H](C)C[C@H](C)/C=C/C=C/C=C/1C,inactive,inactive,inactive,inactive,inactive,inactive,inactive,inactive,
CCC(=O)OCC(=O)[C@@]1(OC(=O)CC)[C@@H](C)C[C@H]2[C@@H]3CCC4=CC(=O)C=C[C@]4(C)[C@@]3(Cl)[C@@H](O)C[C@@]21C,inactive,inactive,,inactive,inactive,inactive,inactive,21.1 µM (active),inactive
O=C(O)CO.[NH2-].[NH2-].[Pt+2],inactive,inactive,inactive,inactive,inactive,inactive,inactive,inactive,
Cc1c(O)cc2c(c1C)O[C@](C)(CCC[C@H](C)CCC[C@H](C)CCCC(C)C)CC2,inactive,inactive,inactive,inactive,inactive,inactive,inactive,inactive,
CC(=O)N=c1sc(S(N)(=O)=O)nn1C,inactive,inactive,inactive,inactive,inactive,inactive,inactive,,inactive
NNc1nnc(Cc2ccncc2)c2ccccc12,inactive,inactive,inactive,inactive,inactive,inactive,inactive,,inactive
CCCCCc1ccc(C)cc1O,inactive,inactive,inactive,inactive,inactive,inactive,inactive,10.6 µM (active),
O=P(O)(O)OC[C@H]1O[C@](O)(COP(=O)(O)O)[C@@H](O)[C@@H]1O,inactive,inactive,inactive,inactive,inactive,inactive,inactive,inactive,
c1ccc2c(c1)Sc1ccccc1N2CCN1CCCC1,inactive,inactive,inactive,inactive,,inactive,inactive,,inactive
C[C@]12CCC(=O)C=C1CC[C@@H]1[C@@H]2[C@@H](O)C[C@@]2(C)[C@H]1CC[C@]2(O)C(=O)COP(=O)(O)O,inactive,inactive,inactive,inactive,,inactive,inactive,,inactive
O=C1/C(=C\c2cccs2)CCC/C1=C\c1cccs1,5.96 µM (active),inactive,inactive,inactive,inactive,inactive,inactive,21.1 µM (active),
CCN(CC)Cc1cc(Nc2ccnc3cc(Cl)ccc23)ccc1O,inactive,inactive,,inactive,inactive,inactive,,inactive,inactive
C[C@]12CCC(=O)C[C@@H]1CC[C@@H]1[C@@H]2CC[C@]2(C)C=CC[C@@H]12,inactive,inactive,inactive,inactive,inactive,inactive,inactive,,inactive
OC1OC[C@@H](O)[C@H](O)[C@@H]1O (stereo partly specified),inactive,inactive,inactive,inactive,inactive,inactive,inactive,,
Cn1c(O)c(N=NC(N)=S)c2ccccc21,inactive,inactive,,inactive,inactive,inactive,inactive,4.95 µM (active),inactive
CC(C)(S)[C@@H](N)C(=O)O,inactive,inactive,inactive,inactive,inactive,inactive,inactive,,inactive
CCN(CC)CCC(=O)N1c2ccccc2Sc2ccc(Cl)cc21,inactive,inactive,inactive,inactive,inactive,inactive,inactive,,inactive
CC(CC(c1ccccc1)c1ccccc1)NC(C)(C)C (stereo unspecified),inactive,inactive,inactive,inactive,,inactive,inactive,,inactive

Compound,Potency [1],Potency [2],Potency [3],Potency [4],Potency [5],Potency [6],Potency [7],Potency [8],Potency [9]
CCN1C(=O)NC(c2ccccc2)C1=O (stereo unspecified),inactive,inactive,inactive,inactive,inactive,inactive,inactive,,inactive
N[C@H](CC(=O)O)C(=O)O,inactive,inactive,inactive,inactive,inactive,inactive,inactive,inactive,
CN1[C@@H]2CC[C@H]1CC(OC(c1ccccc1)c1ccccc1)C2 (stereo partly specified),inactive,inactive,inactive,inactive,inactive,inactive,inactive,,inactive
CCOc1cc(-c2nccc3cc(OC)c(OC)cc23)cc(OCC)c1OCC,inactive,inactive,26.6 µM (active),inactive,inactive,inactive,inactive,,
C[N+]1(C)[C@@H]2CC(OC(=O)C(O)(c3cccs3)c3cccs3)C[C@H]1[C@@H]1O[C@@H]12 (stereo partly specified),inactive,inactive,,inactive,inactive,inactive,inactive,inactive,inactive
CCC(=O)O[C@]1(C(=O)CCl)[C@@H](C)C[C@H]2[C@@H]3C[C@H](F)C4=CC(=O)C=C[C@]4(C)[C@@]3(F)[C@@H](O)C[C@@]21C,inactive,inactive,inactive,inactive,inactive,inactive,inactive,11.9 µM (active),
C[C@]12CC[C@@H]3c4ccc(OC(=O)c5ccccc5)cc4CC[C@H]3[C@@H]1CC[C@@H]2O,inactive,inactive,inactive,inactive,inactive,inactive,inactive,2.98 µM (active),
Cc1cc(C)c(NC(=O)C[C@H](CC(=O)O)c2cccc3ccccc23)c(C(=O)N2CCC3(CCCC3)CC2)c1,inactive,inactive,inactive,inactive,,inactive,inactive,,inactive
CC(C)(C)NCC(O)c1ccc(O)c(CO)n1 (stereo unspecified),inactive,inactive,inactive,inactive,inactive,inactive,inactive,,
Cc1cc(O)c2c(c1)O[C@@]1(C)CC[C@H]3C(C)(C)CCCC34CO[C@@H]2[C@H]41 (stereo partly specified),inactive,26.6 µM (active),,inactive,inactive,inactive,inactive,,
CC[C@@H](C)CCCCC(=O)N[C@H](CCN)C(=O)N[C@@H](C(=O)N[C@H](CCN)C(=O)N[C@@H]1CCNC(=O)C([C@@H](C)O)NC(=O)[C@@H](CCN)NC(=O)[C@@H](CCN)NC(=O)[C@@H](CC(C)C)NC(=O)[C@@H](Cc2ccccc2)NC(=O)[C@@H](CCN)NC1=O)[C@@H](C)O (stereo partly drawn) (X3-[dDab][d(aThr)][dDab][dDab][dDab][dF][dL][dDab][dDab][ξThr(3R)]; lactam 4-C),inactive,,inactive,inactive,inactive,inactive,inactive,inactive,inactive
O=C(CCCN1CCC(n2c(=S)[nH]c3ccccc32)CC1)c1ccc(F)cc1,inactive,inactive,,inactive,inactive,inactive,inactive,inactive,inactive
COc1ccc(C(=O)CCC(=O)O)c2ccccc12,inactive,inactive,,inactive,inactive,inactive,inactive,inactive,inactive
C=CC[C@@H]1/C=C(\C)C[C@H](C)C[C@H](OC)[C@H]2O[C@@](O)(C(=O)C(=O)N3CCCC[C@H]3C(=O)O[C@H](/C(C)=C/[C@@H]3CC[C@@H](O)[C@H](OC)C3)[C@H](C)[C@@H](O)CC1=O)[C@H](C)C[C@@H]2OC,inactive,26.6 µM (active),,inactive,inactive,inactive,,,
O=C(NOC[C@H](O)CO)c1ccc(F)c(F)c1Nc1ccc(I)cc1F,inactive,inactive,,inactive,inactive,inactive,inactive,,inactive
COC(=O)CCC[N+](C)(C)C,inactive,inactive,,inactive,inactive,inactive,inactive,inactive,inactive
OC[C@H]1OC([S-])[C@H](O)[C@@H](O)[C@@H]1O.[Au+] (stereo partly specified),inactive,inactive,,inactive,inactive,inactive,inactive,inactive,
CCC(=O)O[C@@H]1CC(=O)O[C@H](C)C/C=C/C=C/[C@H](O)[C@H](C)C[C@H](CC=O)[C@H](O[C@@H]2O[C@H](C)[C@@H](O[C@H]3C[C@@](C)(O)[C@@H](OC(=O)CC)[C@H](C)O3)[C@H](N(C)C)[C@H]2O)[C@H]1OC,inactive,,inactive,inactive,inactive,inactive,inactive,inactive,inactive
CC(=O)Nc1c(I)c(C(=O)N[C@H]2C(O)O[C@H](CO)[C@@H](O)[C@@H]2O)c(I)c(N(C)C(C)=O)c1I (stereo partly specified),inactive,inactive,,inactive,inactive,inactive,inactive,inactive,inactive
CN(C)c1ccc(C(=C2C=CC(=[N+](C)C)C=C2)c2c(O)c(S(=O)(=O)[O-])cc3cc(S(=O)(=O)O)ccc23)cc1,inactive,inactive,,inactive,inactive,inactive,inactive,,inactive
